Results published in PubChem BioAssay (NCATS).
Records with an inconclusive call do not appear. Unmarked numbers belong to inactive results. Activity calls are given as the source filed them. Calls follow the shape of the dose curve; as a rule, active = well fitted inhibition curve with a large enough effect; inconclusive = small, poorly fitted or top-dose-only effect; inactive = flat fitted curve, though single readings scatter.

experiment: Primary qHTS for inhibitors of nuclear receptor binding SET domain protein 2 (NSD2) in an isogenic RCH-ACV NSD2 p.E1099K mutant (9B) (AID 1645876); details: RCH-ACV (leukaemia line) NSD2 E1099K (9B) viability, CellTiter-Glo, 72 h; series mostly up to 44.9 µM; activity change, negative = viability loss: at the top concentration; also: nearly all actives have a fitted effect of over 70% in size
% is scaled to controls: 0 for no effect and ±100 for the full control effect.

Compound | outcome | activity change, negative = viability loss
CC1(C)CC[C@]2(C(=O)O[C@@H]3O[C@H](CO[C@@H]4O[C@H](CO[C@@H]5O[C@H](CO)[C@H](O)[C@H](O)[C@H]5O)[C@@H](O)[C@H](O)[C@H]4O)[C@@H](O)[C@H](O[C@@H]4O[C@H](CO)[C@@H](O)[C@H](O)[C@H]4O)[C@H]3O)[C@H](O)C[C@]3(C)C(=CCC4[C@@]5(C)CC[C@H](O[C@@H]6OC[C@@H](O)[C@H](O)[C@H]6O)[C@@](C)(C(=O)O)C5CC[C@]43C)[C@@H]2C1 (stereo not given in full) | inactive [at 9.23 µM] | 
CC12CC(O)C(O)C=C1c1cc(O)cc(O)c1C(=O)O2 (stereo not given) |  | -8.59%
CC1(C)CC[C@]2(C(=O)O[C@@H]3O[C@H](CO)[C@@H](O)[C@H](O)[C@H]3O)CC[C@]3(C)C(=CCC4[C@@]5(C)C[C@H](O)[C@H](O[C@@H]6O[C@H](C(=O)O)[C@@H](O)[C@H](O)[C@H]6O)[C@@](C)(CO)C5CC[C@]43C)C2C1 (stereo not given in full) |  | -12.9% [at 9.23 µM]
CC(=O)/C=C/C1(O)C(C)=CC(=O)CC1(C)C (stereo not given) |  | -1.11%
COc1cc([C@H]2OC[C@](O)(Cc3ccc(O[C@@H]4O[C@H](CO)[C@@H](O)[C@H](O)[C@H]4O)c(OC)c3)[C@@H]2CO)ccc1O |  | 3.77% [at 17.3 µM]
